Results taken from PubChem BioAssay AID1159580 (chemical genetic matrix, 2015).
Values joined by “and” are separate entries in the source; they are usually repeats but may differ in a detail not shown here. Equal values may be shown once. Among all 5,500 compounds or so, about 2,000 (36%) were called active. Another 18% or so got no clear call; they are omitted. Cut-off read from the data, not from the text of the source: active = normalized growth mostly below about 0.91 (no sharp cut-off); inconclusive = no clear call, values can overlap the other calls; inactive = mostly above about 0.92. The list shows a part of the results.

Assay: chemical genetic growth profiling, strain panel (AID 1159580);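 note: tested at 20 µM; growth read once vehicle control cultures reached saturation at 30 °C; 1 = growth at the plate median or of vehicle wells; lower values mean less growth of the strain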
Settings: S. cerevisiae deletion strains, growth OD

Measured: normalized growth

NS(=O)(=O)c1cc2c(cc1C(F)(F)F)NCNS2(=O)=O
inactive: locus YAL013W, strain DEP1, active compounds read low 1.03 | locus YAL021C, strain ccr4, active compounds read low 0.995 | locus YAL026C, strain drs2, active compounds read low 1 | locus YAL030W, strain snc1, active compounds read low 0.995 | locus YBL061C, strain skt5, active compounds read low 0.996 | locus YBR009C, strain hhf1, active compounds read low 0.985 | locus YBR021W, strain FUR4, active compounds read low 1 | locus YBR023C, strain chs3, active compounds read low 0.989 | locus YBR171W, strain sec66, active compounds read low 1.01 | locus YBR229C, strain ROT2, active compounds read low 1.02 | locus YBR231C, strain swc5, active compounds read low 0.975 | locus YBR279W, strain paf1, active compounds read low 0.992 | locus YCL011C, strain gbp2, active compounds read low 0.991 | locus YCL016C, strain dcc1, active compounds read low 0.969 | locus YCL029C, strain bik1, active compounds read low 0.997 | locus YCL061C, strain MRC1, active compounds read low 0.997 | locus YCL069W, strain vba3, active compounds read low 1 | locus YCR088W, strain abp1, active compounds read low 0.999 | locus YDL005C, strain med2, active compounds read low 0.99 | locus YDL035C, strain GPR1, active compounds read low 1.03 | locus YDL040C, strain nat1, active compounds read low 0.996 | locus YDL074C, strain BRE1, active compounds read low 1.01 | locus YDL101C, strain DUN1, active compounds read low 1.02 | locus YDL185W, strain tfp1, active compounds read low 0.997 | locus YDL192W, strain arf1, active compounds read low 0.993 | locus YDR001C, strain nth1, active compounds read low 1 | locus YDR069C, strain doa4, active compounds read low 1.01 | locus YDR101C, strain arx1, active compounds read low 1 | locus YDR137W, strain rgp1, active compounds read low 1.01 | locus YDR159W, strain sac3, active compounds read low 0.966 | locus YDR162C, strain NBP2, active compounds read low 1.02 | locus YDR195W, strain ref2 0.994 | locus YDR297W, strain sur2, active compounds read low 1.01 | locus YDR318W, strain mcm21, active compounds read low 0.986 | locus YDR334W, strain swr1, active compounds read low 1.01 | locus YDR335W, strain msn5, active compounds read low 0.999 | locus YDR388W, active compounds read low 0.998 | locus YDR392W, strain spt3, active compounds read low 0.939 | locus YDR502C, strain sam2, active compounds read low 0.988 | locus YEL003W, strain gim4, active compounds read low 1 | locus YEL037C, strain rad23, active compounds read low 1.02 | locus YEL061C, strain CIN8 (second series), active compounds read low 1.01 | locus YEL061C, strain CIN8, active compounds read low 1.02 | locus YER015W, strain faa2, active compounds read low 0.97 | locus YER016W, strain bim1, active compounds read low 1 | locus YER110C, active compounds read low 0.99 | locus YER111C, strain swi4, active compounds read low 1 | locus YER155C, strain BEM2 (second series), active compounds read low 0.98 | locus YER155C, strain BEM2, active compounds read low 1 | locus YER167W, strain BCK2, active compounds read low 1.01 | locus YFR010W, strain ubp6, active compounds read low 1 | locus YGL078C, strain dbp3, active compounds read low 0.983 | locus YGL086W, strain mad1, active compounds read low 0.99 | locus YGL167C, strain pmr1, active compounds read low 0.998 | locus YGL173C, strain kem1, active compounds read low 0.998 | locus YGL227W, strain vid30, active compounds read low 1 | locus YGL240W, strain doc1, active compounds read low 0.965 | locus YGL248W, strain PDE1, active compounds read low 1.02 | locus YGL253W, strain hxk2, active compounds read low 1.01 | locus YGR135W, strain pre9, active compounds read low 0.974 | locus YGR252W, strain gcn5, active compounds read low 0.922 | locus YHR013C, strain ard1, active compounds read low 0.989 | locus YHR027C, strain rpn1, active compounds read low 1.01 | locus YHR030C, strain SLT2, active compounds read low 1.01 and 0.988 | locus YHR079C, strain IRE1 (second series), active compounds read low 0.998 | locus YHR079C, strain IRE1, active compounds read low 0.984 | locus YHR094C, strain hxt1, active compounds read low 0.993 | locus YHR129C, strain ARP1, active compounds read low 1.02 | locus YHR142W, strain chs7, active compounds read low 1.01 | locus YHR200W, strain rpn10, active compounds read low 0.988 | locus YIL066C, strain RNR3, active compounds read low 1.03 | locus YIL073C, strain SPO22, active compounds read low 1.01 | locus YIL125W, strain kgd1, active compounds read low 0.992 | locus YIR030C, strain dcg1, active compounds read low 0.994 | locus YJL092W, strain hpr5, active compounds read low 1 | locus YJL095W, strain BCK1 (second series), active compounds read low 0.997 | locus YJL095W, strain BCK1, active compounds read low 1.03 and 0.978 | locus YJL115W, strain asf1, active compounds read low 1.01 | locus YJL129C, strain trk1, active compounds read low 1.01 | locus YJL134W, strain LCB3, active compounds read low 1.02 | locus YJL154C, strain vps35, active compounds read low 0.993 | locus YJL164C, strain tpk1, active compounds read low 0.992 | locus YJL166W, strain qcr8, active compounds read low 0.993 | locus YJL168C, strain set2, active compounds read low 0.987 | locus YJL187C, strain SWE1 (second series), active compounds read low 1.02 | locus YJL187C, strain SWE1, active compounds read low 0.994 | locus YJR043C, strain POL32, active compounds read low 1.02 | locus YJR066W, strain TOR1, active compounds read low 0.928 | locus YKL009W, strain mrt4, active compounds read low 1 | locus YKL068W, active compounds read low 1 | locus YKL085W, strain MDH1 (second series), active compounds read low 0.999 | locus YKL085W, strain MDH1, active compounds read low 0.999 | locus YKL160W, strain elf1, active compounds read low 0.986 | locus YKL190W, strain CNB1, active compounds read low 1.02 | locus YKR001C, strain vps1, active compounds read low 1.01 | locus YKR026C, strain gcn3, active compounds read low 0.993 | locus YKR091W, strain srl3, active compounds read low 0.993 | locus YLL001W, strain dnm1, active compounds read low 0.98 | locus YLL026W, active compounds read low 0.994 | locus YLL041C, strain sdh2, active compounds read low 0.997 | locus YLR027C, strain aat2, active compounds read low 1.01 | locus YLR039C, strain RIC1, active compounds read low 1.07 | locus YLR058C, strain SHM2, active compounds read low 1.02 | locus YLR102C, strain apc9, active compounds read low 0.985 | locus YLR113W, strain HOG1, active compounds read low 0.991 | locus YLR221C, strain rsa3, active compounds read low 0.974 | locus YLR258W, strain gsy2, active compounds read low 0.992 | locus YLR262C, strain YPT6 (second series), active compounds read low 1 | locus YLR262C, strain YPT6, active compounds read low 1.03 | locus YLR268W, strain sec22, active compounds read low 0.988 | locus YLR320W, strain mms22, active compounds read low 0.988 | locus YLR330W, strain CHS5, active compounds read low 1.02 | locus YLR342W, strain FKS1 (second series), active compounds read low 1.01 | locus YLR342W, strain FKS1, active compounds read low 1 | locus YLR357W, strain rsc2, active compounds read low 0.971 | locus YLR370C, strain arc18, active compounds read low 0.999 | locus YLR371W, strain rom2, active compounds read low 0.979 | locus YLR384C, strain iki3, active compounds read low 0.988 | locus YLR418C, strain cdc73, active compounds read low 0.967 | locus YML016C, strain PPZ1, active compounds read low 1.02 | locus YML032C, strain rad52, active compounds read low 0.985 | locus YML120C, strain ndi1, active compounds read low 0.983 | locus YML124C, strain tub3, active compounds read low 0.988 | locus YMR058W, strain fet3, active compounds read low 1.01 | locus YMR078C, strain ctf18, active compounds read low 0.997 | locus YMR125W, strain sto1, active compounds read low 0.982 | locus YMR129W, active compounds read low 0.999 | locus YMR205C, strain PFK2, active compounds read low 0.982 | locus YMR223W, strain ubp8, active compounds read low 0.986 | locus YMR231W, strain pep5, active compounds read low 0.998 | locus YMR307W, strain GAS1, active compounds read low 1.01 | locus YNL067W, strain RPL9B, active compounds read low 1.02 | locus YNL071W, strain lat1, active compounds read low 1 | locus YNL153C, strain GIM3, active compounds read low 1.01 | locus YNL183C, strain NPR1, active compounds read low 0.96 | locus YNL209W, strain ssb2, active compounds read low 0.986 | locus YNL233W, strain BNI4, active compounds read low 1.02 | locus YNL248C, strain rpa49, active compounds read low 1 | locus YNL250W, strain rad50, active compounds read low 0.996 | locus YNL271C, strain bni1, active compounds read low 0.999 | locus YNL298W, strain CLA4, active compounds read low 0.983 | locus YNL307C, strain MCK1, active compounds read low 0.988 | locus YNL322C, strain KRE1 (second series), active compounds read low 0.99 | locus YNR049C, strain mso1, active compounds read low 0.996 | locus YNR052C, strain pop2, active compounds read low 0.991 | locus YOL012C, strain htz1 0.725 | locus YOL147C, strain pex11, active compounds read low 0.991 | locus YOR001W, strain rrp6, active compounds read low 1.01 | locus YOR061W, strain CKA2, active compounds read low 1.03 | locus YOR069W, strain VPS5, active compounds read low 1.02 | locus YOR070C, strain gyp1, active compounds read low 0.992 | locus YOR080W, strain dia2, active compounds read low 0.99 | locus YOR083W, strain WHI5, active compounds read low 1.04 | locus YOR106W, strain vam3, active compounds read low 0.974 | locus YOR136W, strain idh2, active compounds read low 0.991 | locus YOR144C, strain elg1, active compounds read low 0.991 | locus YOR184W, strain ser1, active compounds read low 0.982 | locus YOR231W, strain MKK1, active compounds read low 0.991 | locus YOR265W, strain rbl2, active compounds read low 0.993 | locus YOR270C, strain vph1, active compounds read low 1.03 | locus YOR290C, strain snf2, active compounds read low 0.935 | locus YOR316C, strain cot1, active compounds read low 0.997 | locus YPL051W, strain arl3, active compounds read low 0.98 | locus YPL055C, strain LGE1, active compounds read low 1.02 | locus YPL078C, strain atp4, active compounds read low 1 | locus YPL106C, strain sse1, active compounds read low 0.966 | locus YPL240C, strain hsp82, active compounds read low 0.994 | locus YPL241C, strain CIN2, active compounds read low 1.02 | locus YPL256C, strain CLN2, active compounds read low 0.976 | locus YPR119W, strain clb2, active compounds read low 0.994 | locus YPR141C, strain kar3, active compounds read low 0.988 | locus YPR163C, strain tif3, active compounds read low 0.995 | locus YPR167C, strain met16, active compounds read low 0.987 | strain wtn01, active compounds read low 0.977
